Hits are enriched below; roughly 19% of the tested compounds scored in any of these assays.
IL1B secr inh: inhibitors of inflammasome signaling (IL-1 beta secretion); activity change, % at 57.5 µM; 4.7% of 360,000 active; THP-1 LPS/ATP IL-1B secretion, AlphaLISA, 16 h; stronger effect = lower value; in the data active means activity change below about -50%; inconclusive means mostly about -30% to -49%; further: on the % scale 0 is the no-effect control and ±100 the full control effect
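THP-1 cells pretreated 1 hr with compounds (up to 57.5 uM final), then stimulated with LPS (250 ng/mL final) plus ATP (1.25 mM final); secreted IL-1B measured by AlphaLISA after 16 hr, decreased signal indicating inhibition.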
DT40 TDP1 CPT: DT40-hTDP1 cell growth loss with CPT; Potency, µM (titrated, usually from 46.2 µM), inactives show at the top dose activity change, negative = growth inhibition, actives largely listed as inhibitors; AID 686979; chicken DT40 Tdp1-/-;hTDP1 cells + 20 nM CPT, ATP luminescence, 48 h; 12% of 420,000 active; further: potency means the concentration at half of the fitted maximal effect; on the % scale 0 is the no-effect control and ±100 the full control effect; nearly all actives have a fitted effect of over 55% in size
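Chicken DT40 Tdp1-/- cells complemented with human TDP1, 400 cells/well, exposed to compounds plus 20 nM camptothecin for at least 48 h at 37 C; viability read as ATP content by CellTiter-Glo luminescence.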
ASM inhibitor: human S-ASM enzyme inhibition. P17405. AID 504937. placental ASM, HMU-PC fluorogenic substrate, 60 min. Potency, µM (series often up to 57.5 µM), for inactives: top-dose activity change, negative = inhibition, hits mostly inhibitors. 0.006% of 340,000 active; further: potency means the concentration at half of the fitted maximal effect
Target sequence (P17405 47-631 limits assumed): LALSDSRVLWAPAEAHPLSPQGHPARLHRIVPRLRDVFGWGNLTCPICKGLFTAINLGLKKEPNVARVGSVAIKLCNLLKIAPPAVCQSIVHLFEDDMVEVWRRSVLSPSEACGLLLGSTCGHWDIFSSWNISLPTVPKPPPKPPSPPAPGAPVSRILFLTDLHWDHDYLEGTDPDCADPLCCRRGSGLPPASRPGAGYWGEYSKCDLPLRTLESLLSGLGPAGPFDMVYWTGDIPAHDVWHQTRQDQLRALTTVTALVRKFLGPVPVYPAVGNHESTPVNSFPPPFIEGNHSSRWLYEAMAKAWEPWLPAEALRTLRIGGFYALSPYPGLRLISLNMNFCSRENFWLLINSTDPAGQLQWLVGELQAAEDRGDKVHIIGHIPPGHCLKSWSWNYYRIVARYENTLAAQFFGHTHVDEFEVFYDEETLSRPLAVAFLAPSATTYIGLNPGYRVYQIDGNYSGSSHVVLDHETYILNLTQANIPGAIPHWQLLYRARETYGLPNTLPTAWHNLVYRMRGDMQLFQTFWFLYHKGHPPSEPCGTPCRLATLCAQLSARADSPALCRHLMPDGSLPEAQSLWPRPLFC
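qHTS format. ASM enzyme prepared from human placenta hydrolyses the fluorogenic substrate HMU-PC0 (9 uM final) over 60 min at 37 °C after a 10 min compound preincubation.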
HepG2 tox: kills HepG2 cells in TGF-b inhibitor counter-screen | Potency, µM (doses to about 46.1 µM), without a hit: at the top dose activity change, negative = cytotoxicity, most hits filed as cytotoxic | 0.76% of 410,000 active | AID 588856 | HepG2 CAGA-GFP viability, ATP luminescence, 18 h; further: potency means the concentration at half of the fitted maximal effect
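CellTiter-Glo luminescence gave cytotoxicity after 18 hours at 37 degrees C. The cells were HepG2 CAGA-GFP in 1% FBS DMEM, stimulated with 500 pg/mL TGF-beta after compound addition. %Activity was normalised to no-cell wells (complete cell-killing) and DMSO (no toxicity), and curves were fitted and classified.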
TGFb SMAD3 inh: blocks TGF-b signaling | HepG2 CAGA-GFP TGF-b/SMAD3 reporter, GFP fluorescence, 18 h; TGF-beta stimulated, 500 pg/mL final | Potency, µM (top dose mostly 46.1 µM), for inactives: at the top dose activity, negative = inhibition, usual class: inhibitors | 1.2% of 410,000 active; further: potency means the concentration at half of the fitted maximal effect; on the % scale 0 is the no-effect control and ±100 the full control effect; nearly all actives have a fitted effect of over 65% in size
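HEPG2 CAGA-GFP reporter cells (1000/well, DMEM with 1% FBS) received compounds, then recombinant TGF-beta at 500 pg/mL final for 18 hours at 37 degrees C. Per-cell GFP summed per well was normalised to unstimulated and stimulated DMSO controls before curve fitting.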
DT40 TDP1 no CPT: qHTS for Inhibitors of human tyrosyl-DNA phosphodiesterase 1 (TDP1): qHTS in cells in absence of CPT | DT40 Tdp1-/- hTDP1 cells, no CPT, ATP luminescence, 48 h | Potency, µM (doses to about 46.2 µM), for inactives: at the top dose activity change, negative = growth inhibition, hits mostly inhibitors | 15% of 420,000 active; further: potency means the concentration at half of the fitted maximal effect; on the % scale 0 is the no-effect control and ±100 the full control effect; nearly all actives have a fitted effect of over 55% in size
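Chicken DT40 Tdp1-/- cells complemented with human TDP1, screened without camptothecin (DMSO vehicle only), 400 cells/well. Compounds pin-transferred, cells incubated at 37 °C for at least 48 hr. Growth read as ATP-dependent luminescence (CellTiter-Glo, 30 min at RT).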
Active calls of the source: *; i = inactive; ? = inconclusive; . = no result given. Unless noted, the call rests on the fitted dose curve; in most records, active means well fitted curve in the direction sought with a large enough effect; inconclusive means small, poorly fitted or top-dose-only effect, or another doubt; inactive means no such curve, though single readings can be large; an effect the other way counts as inactive or inconclusive.

SMILES	IL1B secr inh	DT40 TDP1 CPT	ASM inhibitor	HepG2 tox	TGFb SMAD3 inh	DT40 TDP1 no CPT
COc1cc(C(=O)Nc2cccc(C)c2C)ccc1OCC(=O)N1CCOCC1	-11	0%	3%	10%	0%	0%
N#CCCn1nc(-c2ccccc2)cc1Nc1ccccc1NC(=O)c1cccs1	-60*	?	-11%	-13%	-2%	-27%
OC(c1ccc(-c2ccccc2)cc1)c1ncc(-c2ccccc2Cl)[nH]1 (stereo unspecified)	-17	?	.	-32%	?	?
Cc1ccccc1OCC(=O)Nc1ccc2nc(SCC(=O)N3CCc4ccccc43)sc2c1	.	-5%	.	-8%	1%	-1%
O=C(N/N=C1\CCCc2ccccc21)c1ccccc1Cl	-18	2.1µM*	-1%	-12%	-13%	-25%
CCn1c2ccccc2c2nnc(SCc3ccccc3)nc21	24	?	-16%	-24%	-19%	?
Cc1noc(C)c1C(=O)N1CCC[C@@]2(CCN(C(=O)Nc3cccc(F)c3)C2)C1	.	-2%	.	.	.	?
Cc1ccc(C)c(NC(=O)c2cc(S(=O)(=O)NCCc3ccccc3)ccc2F)c1	.	23µM*	.	-17%	?	?
CC1=[N+](C)c2ccc3ccccc3c2C1(C)C	-15	2.6µM*	i	-75%	6.3µM*	2.3µM*
O=C(Nc1ccccc1)c1nc[nH]c1C(=O)NCCCCCCNC(=O)c1[nH]cnc1C(=O)Nc1ccccc1	-7	7.3µM*	-14%	-17%	-5%	8.2µM*
CN[C@H](CC(=O)O)C(=O)O	6	-3%	1%	-14%	13%	-7%
O=C(Nc1nc2ccccc2s1)c1cc(-c2ccccc2)nn1-c1ccccc1	-14	?	-5%	1%	-10%	10µM*
COc1cccc(/C=N/NC(=O)c2ccc(-c3ccccc3)cc2)c1O	97	5.2µM*	-1%	-33%	?	4.6µM*
Cc1cc(C(=O)Nc2cccc(NC(=O)c3ccco3)c2)ccc1[N+](=O)[O-]	-79*	?	-8%	-15%	-12%	?
O=C(COc1ccc(Br)cc1CNC1CCCCC1)NCCc1ccccc1	-97*	18µM*	-2%	-49%	?	16µM*
O=C(O)c1ccccc1-c1ccccc1C(=O)Nc1ccc2c(c1)C(O)c1ccccc1-2 (stereo unspecified)	9	2%	.	-14%	-9%	-1%
CCOc1ccccc1N1CC(c2nc3ccccc3n2CCCOc2ccccc2OC)CC1=O (stereo unspecified)	.	?	.	5%	-2%	-26%
C/C(=N\NC(=O)c1nnn(-c2nonc2N)c1-c1ccccc1)c1ccccc1O	142	2.3µM*	10%	-15%	-17%	1.5µM*
COc1cc(NC(=O)CCCc2nnc3n(C)c(=O)c4sccc4n23)cc(OC)c1OC	.	10%	.	1%	-1%	1%
O=C(Nc1sc2c(c1CN1CCOCC1)CCC2)c1ccc(F)cc1	0	?	-3%	-5%	-1%	?
COc1cc2c(cc1OC)C(COc1cccc(C(F)(F)F)c1)NCC2 (stereo unspecified)	-8	21µM*	0%	-23%	-5%	?
CCC(=O)N1c2ccccc2C(N(C(=O)CC)c2ccccc2)CC1C (stereo unspecified)	110	?	0%	-3%	27%	9.2µM*
CN(CC(=O)Nc1cccc(F)c1)C(=O)/C=C/c1ccc2ccccc2n1	-51*	?	-4%	-17%	?	0%
CCOc1ccc(-n2cc(-c3ccccc3)c3c(N4CCC(C)CC4)ncnc32)cc1	.	?	.	-21%	-3%	?
COc1ccc(-n2cc(-c3ccccc3)c3c(N4CCCC(C)C4)ncnc32)cc1 (stereo unspecified)	.	16µM*	.	4%	10%	10µM*
SMILES	IL1B secr inh	DT40 TDP1 CPT	ASM inhibitor	HepG2 tox	TGFb SMAD3 inh	DT40 TDP1 no CPT
O=C(COC(=O)c1ccc(O)cc1)Nc1ccc2c(c1)OCCO2	7	10µM*	-1%	-24%	23%	3.3µM*
Cn1cnc(S(=O)(=O)N2CCC(C(=O)Nc3ccc(Cl)c(C(F)(F)F)c3)CC2)c1	.	16µM*	.	-5%	1%	13µM*
Cc1ccc(Nc2c(-c3ccc(C)o3)nc3cccc(C)n23)cc1	.	11µM*	.	-90%	?	11µM*
C=CCN1C(=O)C(O)(CC(=O)c2ccc(N)cc2)c2ccccc21 (stereo unspecified)	-9	?	8%	9%	10%	?
CCN1CCCC1CN(Cc1cc2ccc(C)c(C)c2[nH]c1=O)C(=O)Nc1ccccc1OC (stereo unspecified)	?	18µM*	0%	-30%	?	?
COc1ccc(/C=N\NC(=O)c2cc(O)c(O)c(O)c2)cc1COc1ccc(C(=O)OCC(C)C)cc1	58	?	?	-102%	?	21µM*
O=C(Cn1c(=O)nc(-c2ccccc2)c2cc(Cl)ccc21)Nc1ccc(F)c(Cl)c1	.	?	.	-7%	30%	?
COc1cccc(N2CCN(c3ncnc4c3c(-c3ccccc3)cn4-c3ccc(C)cc3)CC2)c1	.	3%	.	-11%	0%	-1%
CCNC(=O)C1(C)CCCN(C(=O)c2csc3ccccc23)C1 (stereo unspecified)	6	20%	.	-2%	15%	-4%
COC(=O)C1=C(C)OC(N)=C(C#N)C1c1ccccc1F (stereo unspecified)	-15	-22%	2%	-1%	-3%	-9%
CC(C)c1ccc(CNC(=O)C2CCCN2S(=O)(=O)c2ccccc2)cc1 (stereo unspecified)	1	?	-2%	-43%	?	12µM*
COc1ccc(-c2cc(C(F)F)n3ncc(C(=O)N4CCc5ccccc5C4)c3n2)cc1	?	?	430%	-2%	?	?
O=C(NNC(=O)c1cccc(Br)c1)Nc1ccc(Cl)cc1	21	23µM*	2%	8%	48%	?
Cc1c(Cc2ccccc2)c(=O)oc2cc(OC(C)C(=O)NCC3CCC(C(=O)O)CC3)c(Cl)cc12 (stereo unspecified)	29	-12%	-3%	-4%	-1%	-10%
NNc1nc2c(F)cc(F)cc2s1	-25	?	-3%	-30%	-10%	23µM*
Cn1nnnc1SCCCNCc1cccc(OCc2ccc(F)cc2)c1	.	?	.	-21%	-5%	23µM*
